D2 PAM-1 = human D2 receptor positive allosteric modulation. P14416. AID 624464. DiscoveRx D2 beta-arrestin cells, luminescence, 90 min; 100% = 57 uM dopamine signal. 360,000 tested, 0.23% active. potentiation, % (test concentration not listed); in the data active = potentiation above about 50%; inconclusive = mostly about 30% to 49%
Target sequence (P14416 whole entry, looked up): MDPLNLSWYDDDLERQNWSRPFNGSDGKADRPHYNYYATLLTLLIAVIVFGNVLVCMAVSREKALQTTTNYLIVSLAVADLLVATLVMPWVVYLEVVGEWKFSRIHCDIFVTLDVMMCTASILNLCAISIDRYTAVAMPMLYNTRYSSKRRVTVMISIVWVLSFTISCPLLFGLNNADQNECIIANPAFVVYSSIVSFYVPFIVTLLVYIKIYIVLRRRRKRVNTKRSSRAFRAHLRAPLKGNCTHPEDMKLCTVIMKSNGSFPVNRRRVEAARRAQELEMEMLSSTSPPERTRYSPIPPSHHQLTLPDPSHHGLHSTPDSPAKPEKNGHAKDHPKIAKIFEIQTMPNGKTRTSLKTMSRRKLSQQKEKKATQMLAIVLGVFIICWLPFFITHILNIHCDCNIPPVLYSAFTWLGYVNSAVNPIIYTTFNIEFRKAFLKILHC
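PathHunter beta-arrestin assay in DiscoveRx D2 cells. Compounds were added with an EC20 of dopamine (50 nM final) for 90 min at 37 deg C. Luminescence was read 1 h after detection reagent, with 57 uM dopamine as the EC100 control.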
D2 ag-1 = agonists of human D2 dopamine receptor; 340,000 tested, 0.53% active; P14416; activation, % at 2 µM; HEK293 T-REx D2 cells, calcium flux agonist mode;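 active = activation over 3 SD above normal in the single-dose calcium agonist read, cut at about 30% in these data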
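Tetracycline-induced HEK293 Trex cells with D2 receptor force-coupled to calcium signaling, plated overnight at 30 C and loaded with no-wash calcium dye. Calcium flux read kinetically for 180 s after compound addition; responses flag agonists.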
D2 antagonist = antagonists of human D2 dopamine receptor; P14416; HEK293 TREx D2 cells, calcium flux, dopamine EC80; inhibition, % at 10 µM; 340,000 tested, 2% active; in the data active = inhibition above about 30%; inactive = below that, where a call was filed
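Read-out: kinetic calcium fluorescence (1 cycle/s) in inducible HEK293 T-REx D2 cells after an EC80 dopamine addition that followed 180 s compound preincubation. Loss of the dopamine response indicates antagonism.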
D2 PAM-2 = positively modulates the human D2 dopamine receptor allosterically | HEK293 T-REx D2, calcium flux, EC20 dopamine potentiation | potentiation, % at 10 µM | 340,000 tested, 0.34% active;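 active = potentiation over 3 SD above the plate norm, cut at about 30% in these data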
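Calcium flux readout, no-wash dye, 1 read/s. Inducible HEK293 Trex D2 line, overnight 30 C. Compound alone 180 s (agonist flags), then EC20 dopamine, another 180 s to score potentiation.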
D2 ag-2 = human D2 receptor agonism in beta-arrestin assay; activation, % (no concentration beside the values); P14416; DiscoveRx PathHunter D2 beta-arrestin, luminescence, 90 min; 100% = 57 uM dopamine signal; 360,000 tested, 0.084% active; in the data active = activation above about 40%; inconclusive = between about 15% and that limit
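Agonist mode: compounds alone added to overnight-plated D2 PathHunter cells for 90 min at 37 C, with 57 uM final dopamine (EC100) defining full response. Beta-arrestin recruitment detected by chemiluminescent reagent, read after 1 h at ambient temperature.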
A number is an active result; n = inactive; u = inconclusive; x = no result given. Sampled rows, rich in hits. Any-hit rate of the full collection: about 2.4%.

SMILES	D2 PAM-1	D2 ag-1	D2 antagonist	D2 PAM-2	D2 ag-2
CCN(CC)S(=O)(=O)c1ccc(C(=O)OCn2nnc3ccccc3c2=O)cc1	n	n	n	75	n
O=C(NC1CCN(Cc2ccccc2)CC1)c1cccc(S(=O)(=O)Nc2ccc(Br)cc2)c1	n	n	34.1	n	n
COc1ccc(C(OCC(O)CNCCc2ccc(S(N)(=O)=O)cc2)c2ccc(OC)cc2)cc1 (configuration not stated)	n	n	n	n	n
O=C(CCN1C(=O)c2ccccc2S1(=O)=O)N1CCN(c2ccccc2)CC1	n	n	n	n	n
OC1(c2ccccc2)CCN(Cc2ccccc2)C2CCCCC21 (configuration not stated)	n	n	38	n	n
Cc1cc(C)c(N=Cc2c(O)n(-c3nccs3)c(=O)c3ccccc23)c(C)c1	n	n	41	n	n
Brc1ccccc1OCCCCCN1CCOCC1	n	n	36	n	n
Cn1c(=O)cc(OCC(=O)NCCCN2CCN(c3cccc(Cl)c3)CC2)c2ccccc21	n	69	77	n	n
O=C(CC1NCCc2ccccc21)Nc1ccccc1 (configuration not stated)	n	n	n	n	n
Cc1nn(-c2cccc(Cl)c2)c2nc(-c3cccnc3)cc(C(F)(F)F)c12	x	x	x	n	x
N#CCSCC(=O)Nc1ccc(Br)cc1	n	n	n	n	n
O=C(c1ccc(F)cc1)C1CCN(C(=S)Nc2ccc(F)cc2)CC1	n	n	47	n	n
CCOC(=O)c1cc2sccc2n1CC(=O)N1CCc2ccccc21	n	n	n	34.1	n
O=C(CNCc1ccco1)Nc1ccccc1-n1cccc1	n	n	38.0	n	n
CCCN1C2CCCC1CC(NC(=S)Nc1ccc(OC)cc1)C2 (configuration not stated)	n	n	n	n	n
CC1=C(C(=O)Nc2ccccc2C)C2(CCCCC2)C(C(N)=O)C(=S)N1 (configuration not stated)	n	n	38.0	n	n
Cc1ccc(Oc2nc(-c3ccccc3)ncc2S(=O)(=O)c2ccc(C)cc2)cc1	n	n	40.5	n	n
N/C(=N\OC(=O)c1cccs1)c1ccccc1	u	n	n	n	n
CN1/C(=C\C=C2/C(=O)Oc3ccccc3C2=O)C(C)(C)c2ccccc21	n	125	68	n	n
COc1ccc(Cl)cc1NC(=O)CN(C)C(=O)c1ccc(OCc2ccccc2)c(OC)c1	n	n	37	n	n
CCN(CC)S(=O)(=O)c1ccc(OC)c(NC(=O)c2cc([N+](=O)[O-])ccc2N2CCOCC2)c1	n	x	x	x	n
CCOc1ccc(C(CC(=O)Nc2cc(C)c(Cl)cc2OC)N2Cc3ccccc3C2=O)cc1OC (configuration not stated)	x	n	x	n	x
COc1cc(-c2noc(C)c2C#CC2(N)CCCCC2)cc(OC)c1OC	n	n	n	n	n
COc1cc(/C=C2\SC(=S)N(Nc3ncc(C(F)(F)F)cc3Cl)C2=O)ccc1O	n	n	n	n	n
COc1ccccc1NC(=O)NC1CCS(=O)(=O)C1 (configuration not stated)	n	n	39	n	n
SMILES	D2 PAM-1	D2 ag-1	D2 antagonist	D2 PAM-2	D2 ag-2
COc1ccc(-c2noc(CC(=O)N(C)c3cc(Cl)c(OC)cc3OC)n2)cc1	x	n	x	n	x
CCN(CC)CC(O)COc1ccccc1C(=O)CCc1ccccc1 (configuration not stated)	n	n	n	n	n
CCCC(=O)Nc1nnc(S(=O)(=O)N(C)Cc2ccc(Cl)cc2)s1	x	n	x	n	x
O=C(CN1C(=O)CCC1=O)NCC12CC3CC(CC(C3)C1)C2	n	n	n	38.5	n
COc1ccccc1C1CCN(Cc2ccccc2Cl)CC1	n	n	92	n	n
COC(=O)c1cc(NC(=O)c2cc3c(-c4ccccc4F)nn(C)c3s2)cc(C(=O)OC)c1	x	n	x	n	x
CCOC(=O)N1CCC(NC(=O)C(Cc2ccccc2)NC(=O)c2ccco2)CC1 (configuration not stated)	n	n	n	x	n
O=C(Cn1nc([N+](=O)[O-])nc1Br)NC(c1ccccc1)c1ccccc1	58	n	n	n	n
CCOC(=O)CN(C(=O)CSc1nnc2c(n1)[nH]c1ccc(OC)cc12)c1ccc(F)cc1	n	n	79.7	n	n
O=C1c2ccc([N+](=O)[O-])cc2S(=O)(=O)N1Cc1ccccc1	72	n	n	n	u
CN1CCN(c2nc(-c3ccccc3Cl)nc3ccccc23)CC1	n	n	n	n	n
Cc1ccc(S(=O)(=O)N2CCN(C(=O)COC(=O)c3cc([N+](=O)[O-])ccc3NCCO)CC2)c(C)c1	n	x	x	x	n
O=C(NCc1ccccc1)c1nc[nH]c1C(=O)N1CCc2ccccc2C1	n	x	x	x	n
O=C(CCSCc1cnn(-c2ccccc2)c1-n1cccc1)NCc1ccccc1F	x	n	x	n	x
CCc1cccc(NC(=O)c2cnc(SC)nc2-c2ccccc2)c1	x	n	x	n	x
CCOc1ccc(S(=O)(=O)N2CCC(N3CCN(Cc4ccc(F)cc4)C(=O)C3=O)CC2)cc1	x	n	x	n	x
CN1C(=O)c2oc3ccccc3c(=O)c2C1c1cccnc1 (configuration not stated)	n	x	x	x	n
CCc1ccc(CN(Cc2ccco2)C(=O)c2cc(-c3ccc(C)c(F)c3)on2)cc1	x	n	x	n	x
COc1ccc(CNC(=O)C2CCC(=O)N(CCCN3CCCC3=O)C2)cc1 (configuration not stated)	n	n	n	n	n
O=C(O)c1ccc(NS(=O)(=O)c2cc(C(=O)O)ccc2Br)cc1	70	n	n	n	n
Cc1cc(Br)ccc1N=C1C(=O)Nc2ccccc21	n	n	58.9	n	n
COC(=O)c1ccc(C)c(NC(=O)CCc2ccc(OC)cc2)c1	n	n	n	n	n
Cc1ccc(CSc2ccc3nnc(CCNS(=O)(=O)c4ccc(C)cc4)n3n2)cc1	x	n	x	n	x
Cc1ccc(S(=O)(=O)NCCC(=O)N2CCN(S(=O)(=O)c3ccccc3)CC2)cc1C	n	n	n	n	n
CC(C)c1ccc(-c2nnn(CCC(=O)O)n2)cc1	81.1	n	n	n	u
SMILES	D2 PAM-1	D2 ag-1	D2 antagonist	D2 PAM-2	D2 ag-2
O=C(Nc1cccc(-c2cccc(F)c2)c1)C1CCN(Cc2ccco2)CC1	n	n	56	n	n
O=C1CC(c2cccs2)CC2=C1C(c1ccccc1)n1ncnc1N2 (configuration not stated)	n	n	n	n	n
CCOc1cc(/C=N/Nc2nc(-c3cccc(S(=O)(=O)N4CCCC4)c3)cs2)ccc1O	118.7	n	n	n	u
Cc1ccnn2cc3c(=O)n(C)c(=O)n(C)c3c12	x	n	n	31	x
CC1(c2ccccc2)NC(=O)N(CC(=O)N2CCOCC2)C1=O (configuration not stated)	n	n	n	n	n
COc1ccc(Nc2c3c(nc4ccc(NC(=O)/C=C/c5cccc(OC)c5OC)cc24)CCCC3)cc1OC	x	n	x	n	x
Cc1ccc(NC(=O)CCNC(=O)c2ccco2)cc1Cl	n	n	36	n	n
COc1ccc(OC)c2sc(NC(=O)C3CC3)nc12	n	n	65	n	n
N/C(=N\OC(=O)c1ccc(Cl)cc1Cl)c1cccnc1	n	n	n	n	50
CNC(=O)NC(=O)CN1C(=O)NC2(CCOc3ccccc32)C1=O (configuration not stated)	n	n	31	n	n
O=C(CNC(=O)c1ccc(Cl)cc1)OCC(=O)c1ccc2c(c1)OCCO2	n	n	41	n	n
CCOC(=O)c1c(NC(=O)C(C)Sc2cn(CCNC(=O)c3ccc(OC)cc3)c3ccccc23)sc2c1CCC2 (configuration not stated)	x	n	x	x	x
